Several values for one entry are separate records, joined by “and”; a condition that tells them apart may be missing. Identical values can stand only once. Inconclusive results are not listed. Activity calls are given as the source filed them. Unless noted, the call rests on the fitted dose curve; in most records, active means well fitted curve in the direction sought with a large enough effect in the repeat runs; inconclusive means weak or mixed curves; inactive means no such curve, though single readings can be large; an effect the other way counts as inactive or inconclusive.
What was measured:
[1] = qHTS assay to identify small molecule agonists of the hypoxia (HIF-1) signaling pathway - cell viability counter screen (AID 1224844; calls by dose curve; further: nearly all actives have a fitted effect of over 50% in size; further: potency means the concentration at half of the fitted maximal effect)
Method in brief: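 HRE-bla ME-180 cells, 2,000/well in 0.5% dialyzed FBS medium, treated 17 h at 37C with compounds. Viability read in the same wells as the bla reporter, by CellTiter-Glo luminescence after 30 min at room temperature.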

[2] = qHTS assay to identify small molecule agonists of H2AX (AID 1224845; active means well fitted activation curve with a large enough effect in the signal ratio in the repeat runs, not every such curve was filed as active; the % refers to the signal ratio)
Method in brief: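 Wild-type CHO-K1 cells, plated overnight, exposed 3hr at 37C to 15 concentrations (0.76% DMSO final). Lysed, then HTRF anti-pH2AX (S139) cryptate and anti-H2AX-d2 antibodies, 24 hr room temperature; 665/620 nm emission read.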

[3] = qHTS assay to identify small molecule agonists of the hypoxia (HIF-1) signaling pathway (AID 1224846; active means well fitted activation curve with a large enough effect in the signal ratio in the repeat runs, not every such curve was filed as active; the % refers to the signal ratio)
Method in brief: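 HRE-bla ME-180 beta-lactamase reporter cells in medium with 0.5% dialyzed FBS, pre-incubated 5 h then exposed to compounds 17 h at 37C, 5% CO2; reporter induction read with CCF4-AM FRET substrate.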

[4] = qHTS assay to identify small molecule agonists of H2AX - cell viability counter screen (AID 1224847; calls by dose curve; further: nearly all actives have a fitted effect of over 30% in size; further: potency means the concentration at half of the fitted maximal effect)
Method in brief: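 Compounds tested at 15 concentrations were incubated 3 hr at 37C with wild-type CHO-K1 cells; cellular ATP-based luminescence (CellTiter-Glo) indicated viability.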

[5] = qHTS assay to identify small molecule antagonists of the estrogen related receptor (ERR) signaling pathway from Tox21 library (AID 1224848); further: nearly all actives have a fitted effect of over 50% in size; further: potency means the concentration at half of the fitted maximal effect
Method in brief: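 ERR reporter cell line (from NTP) seeded 2,000 cells/well, rested 6 h at 37 C/5% CO2, then pin-dosed with compounds in DMSO. After 18 h at 37 C, ONE-Glo added; luminescence read after 30 min at room temperature.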

[6] = qHTS assay to identify small molecule agonists of the estrogen related receptor (ERR) signaling pathway from Tox21 library (AID 1224849; calls by dose curve; further: nearly all actives have a fitted effect of over 15% in size); conditions: ERR reporter cell line, ONE-Glo luciferase, 18 h
Method in brief: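 ERR reporter cells (NTP line) pre-incubated 6 hours at 37 C, then exposed to compounds for 18 hours at 37 C. ONE-Glo luciferase luminescence was read after 30 minutes at room temperature.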

[7] = qHTS RealTime-Glo MT Cell Viability Assay in HepG2 cells - 24 hour (AID 1224867); further: nearly all actives have a fitted effect of over 50% in size
Method in brief: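 Luminescence read-out: viable HepG2 cells reduce a prosubstrate to a NanoLuc substrate, giving a signal proportional to live cell number. Reads taken at 0, 8, 16, 24, 32 and 40 h of compound exposure at 37 C.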

[8] = qHTS RealTime-Glo MT Cell Viability Assay in HEK293 cells - 32 hour (AID 1224868); further: top concentration of the series differs between compounds; nearly all actives have a fitted effect of over 50% in size
Method in brief: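 Nonlytic real-time viability readout: viable cells convert prosubstrate to NanoLuc substrate, giving luminescence proportional to live cell number. HEK293, 600 cells/well, compound added after 5 h, continuous culture at 37 C.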

[9] = A CellTox Green Cytotoxicity Assay to monitor cytotoxicity in HEK293 cells - 0 hour (AID 1224869); further: nearly all actives have a fitted effect of over 50% in size
Method in brief: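 HEK293 cells, 600/well, were preincubated 5 hours and then exposed to compounds at 37 C for up to 40 hours. A cell-impermeant cyanine dye staining dead-cell DNA was read by fluorescence at 0, 8, 16, 24, 32 and 40 h time points.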

[10] = qHTS RealTime-Glo MT Cell Viability Assay in HepG2 cells - 40 hour (AID 1224870); further: nearly all actives have a fitted effect of over 50% in size
Method in brief: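 HepG2 cells (600/well) mixed with RealTime-Glo MT reagent, settled 5 h at 37 C/5% CO2 before compound addition. Nonlytic NanoLuc luminescence from viable-cell prosubstrate reduction read repeatedly during 40 h treatment at 37 C.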
On the % scale 0 is the no-effect control and ±100 the full control effect.

CC1=C(C=O)C(C)(C)CC=C1
inactive: Potency [1] | Potency [2] | Potency [3] | Potency [4] | Potency [5] | activity change, positive = activation ([6]; at 92.4 µM (top of the series)) 0.302% | Potency [7] | Potency [8] | Potency [9] | Potency [10]

C=CC(=O)OCCCCCCCC
inactive: Potency [1] | Potency [2] | Potency [3] | Potency [4] | Potency [5] | activity change, positive = activation ([6]; at 92.4 µM (top of the series)) 2.1% | Potency [7] | Potency [8] | Potency [9] | Potency [10]

[Cl][In]([Cl])[Cl]
active: Potency [5] 34.4 µM
inactive: Potency [1] | Potency [2] | Potency [3] | Potency [4] | activity change, positive = activation ([6]; at 92.4 µM (top of the series)) -22.9% and -30% | Potency [7] | Potency [9] | Potency [10]

C[N+]1([O-])CCOCC1
inactive: Potency [1] | Potency [2] | Potency [3] | Potency [4] | Potency [5] | activity change, positive = activation ([6]; at 92.4 µM (top of the series)) -0.0985% | Potency [7] | Potency [8] | Potency [10]

Cc1cccc([N+](=O)[O-])c1C(=O)O
inactive: Potency [1] | Potency [2] | Potency [3] | Potency [4] | Potency [5] | activity change, positive = activation ([6]; at 92.4 µM (top of the series)) 4.9% | Potency [7] | Potency [8] | Potency [9] | Potency [10]

O=S(=O)(O)c1ccc2nc(-c3ccccc3)[nH]c2c1
inactive: Potency [2] | Potency [3] | Potency [5] | activity change, positive = activation ([6]; at 42.5 µM (top of the series)) 2.03% | activity change, positive = activation ([6]; at 92.4 µM (top of the series)) -3.59% | Potency [7] | Potency [8] | Potency [9] | Potency [10]
active: Potency [1] 18.6 µM and 10.7 µM | Potency [4] 30.3 µM and 22 µM

CC(C)(O)CCC(C)(C)O
inactive: Potency [1] | Potency [2] | Potency [3] | Potency [4] | Potency [5] | activity change, positive = activation ([6]; at 92.4 µM (top of the series)) -1.25% | Potency [7] | Potency [8] | Potency [10]

CCCC(=O)c1ccccc1
inactive: Potency [1] | Potency [2] | Potency [3] | Potency [4] | Potency [5] | activity change, positive = activation ([6]; at 92.4 µM (top of the series)) 1.85% | Potency [7] | Potency [8] | Potency [9] | Potency [10]

CCCCN(CCO)CCCC
inactive: Potency [1] | Potency [2] | Potency [3] | Potency [4] | Potency [5] | activity change, positive = activation ([6]; at 92.4 µM (top of the series)) 1.42% | Potency [7] | Potency [8] | Potency [9] | Potency [10]

COc1cc(C(=S)N2CCOCC2)ccc1O
inactive: Potency [1] | Potency [2] | Potency [3] | Potency [4] | Potency [5] | activity change, positive = activation ([6]; at 42.5 µM (top of the series)) -0.619% | Potency [7] | Potency [8] | Potency [10]

O=Cc1ccc(Cl)cc1
inactive: Potency [1] | Potency [2] | Potency [3] | Potency [4] | Potency [5] | activity change, positive = activation ([6]; at 92.4 µM (top of the series)) -1.47% | Potency [7] | Potency [8] | Potency [10]

C=C(C)C1CC=C(C)C(OC(C)=O)C1 (stereo not given)
inactive: Potency [1] | Potency [2] | Potency [3] | Potency [4] | Potency [5] | activity change, positive = activation ([6]; at 92.4 µM (top of the series)) 2.18% and 0.969% | Potency [7] | Potency [8] | Potency [9] | Potency [10]

COc1ccc(Cc2cnc(N)nc2N)cc1OC
inactive: Potency [1] | Potency [2] | Potency [3] | Potency [4] | Potency [5] | activity change, positive = activation ([6]; at 42.5 µM (top of the series)) 4.01% | Potency [7] | Potency [8] | Potency [9] | Potency [10]

c1cnc2cc3c(cc2n1)C1CNCC3C1
inactive: Potency [1] | Potency [2] | Potency [3] | Potency [4] | Potency [5] | activity change, positive = activation ([6]; at 42.5 µM (top of the series)) 1.11% | Potency [7] | Potency [8] | Potency [9] | Potency [10]

CCC(CO)(CO)COCC(CC)(CO)CO
inactive: Potency [1] | Potency [2] | Potency [3] | Potency [4] | Potency [5] | activity change, positive = activation ([6]; at 92.4 µM (top of the series)) 6.39% | Potency [7] | Potency [8] | Potency [9] | Potency [10]

C=CS(=O)(=O)O
inactive: Potency [1] | Potency [2] | Potency [3] | Potency [4] | Potency [5] | activity change, positive = activation ([6]; at 92.4 µM (top of the series)) -0.911% | Potency [7] | Potency [8] | Potency [10]

CO[Si](OC)(OC)c1ccccc1
inactive: Potency [1] | Potency [2] | Potency [3] | Potency [4] | Potency [5] | activity change, positive = activation ([6]; at 92.4 µM (top of the series)) 18% | Potency [7] | Potency [8] | Potency [9] | Potency [10]

CC[C@@H](N)CO
inactive: Potency [1] | Potency [2] | Potency [3] | Potency [4] | Potency [5] | activity change, positive = activation ([6]; at 92.4 µM (top of the series)) -0.0387% | Potency [7] | Potency [8] | Potency [9] | Potency [10]

O=C(O)Cn1cnnn1
inactive: Potency [1] | Potency [2] | Potency [3] | Potency [4] | Potency [5] | activity change, positive = activation ([6]; at 42.5 µM (top of the series)) 4% | Potency [7] | Potency [8] | Potency [9] | Potency [10]

CC(=O)CC(C)=O
inactive: Potency [1] | Potency [2] | Potency [3] | Potency [4] | Potency [5] | activity change, positive = activation ([6]; at 92.4 µM (top of the series)) 3.5% | Potency [7] | Potency [8] | Potency [9] | Potency [10]
